# According to the supplement of paper PMC9262897, “Low-cost anti-mycobacterial drug discovery using engineered E. coli” (Nature Communications, 2022):
# Where a name gives a salt, the structure may show the parent alone. ± gives the standard deviation of the averaged measurements.
# How the values were obtained:
# Assay in all cases: growth (OD600 after 10 h); higher = more growth (less inhibition)
# [1] = tested on: E. coli TESEC Alr+ wild-type control; conditions: compound 0.1 mM; raw OD600 reference: median of DMSO wells 0.241, cell-free background 0.041
# Description: (§1)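 TESEC Mtb Alr E. coli, or the Alr+ wild-type control, in 384-well plates with Prestwick library compounds at 0.1 mM and 1% DMSO, across arabinose induction levels of 1E3 to 1E7 nM. Growth is read as OD600 after 10 h at 37 °C in triplicate biological replicates.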
# [2] = tested on: E. coli TESEC Mtb Alr; conditions: compound 0.1 mM
# Description: as §1
# [3] = tested on: E. coli TESEC Mtb Asd; conditions: compound 0.1 mM
# Description: (§2)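 TESEC E. coli strains in which the native enzyme is deleted and replaced by arabinose-inducible Mtb Asd, DapB, CysH or TrpD, each grown in its selective medium. Strains were screened against the Prestwick library at 0.1 mM and 1% DMSO in 384-well format at low and high arabinose induction. Growth is read as OD600 after 10 h in triplicate.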
# [4] = tested on: E. coli TESEC Mtb DapB; conditions: compound 0.1 mM
# Description: as §2
# [5] = tested on: E. coli TESEC Mtb Alr; conditions: compound 0.1 mM; remark: listed apart in the source
# Description: (§3)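 TESEC Mtb Alr E. coli (ΔaraC ΔtolC ΔentC Δalr ΔdadX, arabinose-inducible Mtb Alr) or the Alr+ wild-type control strain, grown in defined M9-fructose medium without D-alanine in 96-well plates with Prestwick library compounds at 0.1 mM and 1% DMSO. Low Alr induction is 0.1 µM arabinose and high induction is 10 mM arabinose.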
# [6] = tested on: E. coli TESEC Alr+ wild-type control; conditions: compound 0.1 mM; raw OD600 reference: median of DMSO wells 0.49, cell-free background 0.052
# Description: as §3
# [7] = arabinose 1000 nM, raw OD600 reference: median of DMSO wells 0.294, cell-free background 0.041
# [8] = arabinose 10000 nM, raw OD600 reference: median of DMSO wells 0.264, cell-free background 0.041
# [9] = arabinose 100000 nM, raw OD600 reference: median of DMSO wells 0.201, cell-free background 0.041
# [10] = arabinose 1000000 nM, raw OD600 reference: median of DMSO wells 0.193, cell-free background 0.041
# [11] = arabinose 10000000 nM, raw OD600 reference: median of DMSO wells 0.146, cell-free background 0.041
# [12] = arabinose induction (level): High, raw OD600 reference: median of DMSO wells 0.331, cell-free background 0.041
# [13] = arabinose induction (level): Low, raw OD600 reference: median of DMSO wells 0.417, cell-free background 0.041
# [14] = arabinose induction (level): High, raw OD600 reference: median of DMSO wells […], cell-free background 0.041
# [15] = arabinose induction (level): Low, raw OD600 reference: median of DMSO wells 0.227, cell-free background 0.041
# [16] = arabinose 100 nM, raw OD600 reference: median of DMSO wells 0.413, cell-free background 0.052
# [17] = arabinose 10000000 nM, raw OD600 reference: median of DMSO wells […], cell-free background 0.052
Structure (SMILES),growth [1],"growth [2, 7]","growth [2, 8]","growth [2, 9]","growth [2, 10]","growth [2, 11]","growth [3, 12]","growth [3, 13]","growth [4, 14]","growth [4, 15]","growth [5, 16]","growth [5, 17]",growth [6]
CC(=O)Oc1ccccc1C(=O)Nc1ncc([N+](=O)[O-])s1 [Nitazoxanide],0.0514 ± 0.01,0.0462 ± 0.0042,0.0417 ± 0.00046,0.0425 ± 0.0013,0.0434 ± 0.0042,0.0448 ± 0.0011,0.0632 ± 0.0045,0.05953 ± 0.00059,0.0545 ± 0.0006,0.0559 ± 0.0026,0.157 ± 0.039,0.0545 ± 0.0013,
CCCNC(=O)NS(=O)(=O)c1ccc(Cl)cc1 [Chlorpropamide],0.255 ± 0.0063,0.301 ± 0.007,0.25 ± 0.0077,0.23 ± 0.048,0.184 ± 0.008,0.141 ± 0.0057,0.392 ± 0.035,0.409 ± 0.057,0.234 ± 0.032,0.231 ± 0.0079,0.396 ± 0.02,0.3521 ± 0.0031,
CC[C@H]1OC(=O)[C@H](C)[C@@H](O[C@H]2C[C@@](C)(OC)[C@@H](O)[C@H](C)O2)[C@H](C)[C@@H](O[C@@H]2O[C@H](C)C[C@H](N(C)C)[C@H]2O)[C@](C)(O)C[C@@H](C)[C@@H]2N[C@@H](COCCOC)O[C@H]([C@H]2C)[C@]1(C)O [Dirithromycin],0.0424 ± 0.0002,0.04193 ± 0.00015,0.03907 ± 0.00012,0.044 ± 0.00057,0.0396 ± 0.0001,0.0428 ± 0.0002,0.057 ± 0.0029,0.054 ± 0.0053,0.0519 ± 0.0012,0.052 ± 0.00061,0.0635 ± 0.0042,0.0507 ± 0.00036,
CN(C)CC/C=C1/c2ccccc2COc2ccc(CC(=O)O)cc21 [Olopatadine hydrochloride],0.2304 ± 0.0017,0.281 ± 0.0096,0.276 ± 0.0029,0.179 ± 0.014,0.231 ± 0.013,0.126 ± 0.0042,0.256 ± 0.056,0.328 ± 0.089,0.198 ± 0.011,0.233 ± 0.015,0.425 ± 0.0062,0.361 ± 0.013,0.589 ± 0.097
CCOc1ccc2ccccc2c1C(=O)N[C@@H]1C(=O)N2[C@@H]1SC(C)(C)[C@@H]2C(=O)O [Nafcillin sodium salt monohydrate],0.236 ± 0.0097,0.303 ± 0.011,0.257 ± 0.014,0.203 ± 0.0041,0.188 ± 0.01,0.138 ± 0.0027,0.43 ± 0.048,0.439 ± 0.043,0.183 ± 0.007,0.22 ± 0.0024,0.403 ± 0.013,0.343 ± 0.016,
CN[C@@H]1[C@@H](O[C@H]2O[C@H](CO)[C@@H](N)[C@H](O)[C@H]2O)OC2C[C@@H](N)[C@@H](O[C@H]3[C@H](O)[C@@H](O)[C@H](N)C[C@@H]3N)OC2[C@@H]1O (stereo partly drawn) [Apramycin],0.0408 ± 0.00099,0.045 ± 0.0037,0.03913 ± 0.00032,0.0442 ± 0.00091,0.0395 ± 0.0018,0.05653 ± 0.00029,0.0487 ± 0.0014,0.0476 ± 0.0012,0.0527 ± 0.0023,0.048 ± 0.0016,0.0841 ± 0.008,0.133 ± 0.069,0.0798 ± 0.0039
Fc1ccc(C(c2ccc(F)cc2)N2CCN(C/C=C/c3ccccc3)CC2)cc1 [Flunarizine dihydrochloride],0.0778 ± 0.012,0.11 ± 0.019,0.0787 ± 0.0024,0.116 ± 0.012,0.0591 ± 0.0018,0.0509 ± 0.0027,0.0843 ± 0.013,0.056 ± 0.0016,0.0896 ± 0.0018,0.163 ± 0.065,0.318 ± 0.037,0.128 ± 0.014,0.234 ± 0.0076
CC(=O)N(CC(O)CO)c1c(I)c(C(=O)NCC(O)CO)c(I)c(C(=O)NCC(O)CO)c1I (stereo not drawn) [Iohexol],0.242 ± 0.011,0.285 ± 0.0098,0.276 ± 0.0072,0.221 ± 0.043,0.195 ± 0.004,0.1422 ± 0.0012,0.35 ± 0.046,0.414 ± 0.056,0.195 ± 0.014,0.201 ± 0.02,0.418 ± 0.01,0.343 ± 0.022,0.512 ± 0.11
CCN1CCN(C(=O)N[C@@H](C(=O)N[C@@H]2C(=O)N3[C@@H]2SC(C)(C)[C@@H]3C(=O)O)c2ccccc2)C(=O)C1=O [Piperacillin sodium salt],0.237 ± 0.0061,0.295 ± 0.014,0.268 ± 0.0055,0.204 ± 0.0097,0.201 ± 0.0086,0.133 ± 0.0047,0.328 ± 0.021,0.4754 ± 0.0046,0.204 ± 0.01,0.207 ± 0.025,0.405 ± 0.013,0.354 ± 0.011,0.508 ± 0.061
